Measured values reported in the supplement of paper PMC6555819.

Columns and labels:
Assay in all cases: PBM binding z-score (relative to random genomic background probes); higher = stronger binding; sequences stand for … in GC…GCGATTGACAGCGTAGAATGAAGG
[1] = test system: FXR:RXRa (NR concentration 270 nM, RXRa partner concentration 90 nM)
In short: (§1)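 Probes were double-stranded and carried 34-nt variable regions with direct-repeat seeds, single-nucleotide variants, half-site ablations and random human genomic background sequences, printed on custom Agilent 4×180K protein-binding microarrays. Arrays were incubated 1 h with ligand-free nuclear receptor dimers in PBS pH 7.4, 2% milk, 0.02% Triton X-100, 1 mM DTT, 0.2 mg/mL BSA and 0.4 mg/ml salmon testes DNA. Antibodies against each partner (one per run) detected binding, and scanned fluorescence was regression-normalized. Binding z-scores use the random background probes as reference.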

[2] = test system: LXRa:RXRa (NR concentration 270 nM, RXRa partner concentration 90 nM)
In short: as §1

[3] = test system: LXRa homodimer (NR concentration 270 nM)
In short: as §1

[4] = test system: LXRb:RXRa (NR concentration 270 nM, RXRa partner concentration 90 nM)
In short: as §1

[5] = test system: LXRb homodimer (NR concentration 270 nM)
In short: as §1

[6] = test system: PPARa:RXRa (NR concentration 270 nM, RXRa partner concentration 90 nM)
In short: as §1

[7] = test system: PPARg:RXRa (NR concentration 180 nM, RXRa partner concentration 90 nM)
In short: as §1

[8] = test system: PPARg:RXRa 270nM:90nM, anti-RXR (NR concentration 270 nM, RXRa partner concentration 90 nM)
In short: as §1

[9] = test system: PPARg:RXRa 30nM:10nM, anti-RXR (NR concentration 30 nM, RXRa partner concentration 10 nM)
In short: as §1

[10] = test system: PPARg:RXRa 90nM:30nM, anti-RXR (NR concentration 90 nM, RXRa partner concentration 30 nM)
In short: as §1

[11] = test system: PPARg:RXRa DBDmut IVT, anti-RXR (DBD mutation: RXRa K156A/R161A, NR concentration 270 nM, RXRa partner concentration 90 nM)
In short: as §1

[12] = test system: PPARg:RXRa IVT, anti-PPARg (NR concentration 270 nM, RXRa partner concentration 90 nM)
In short: as §1

[13] = test system: PPARg DBDmut:RXRa IVT, anti-PPARg (DBD mutation: PPARg1 K132A/R137A, NR concentration 270 nM, RXRa partner concentration 90 nM)
In short: as §1

[14] = test system: PPARg DBDmut IVT, anti-PPARg (DBD mutation: PPARg1 K132A/R137A, NR concentration 270 nM)
In short: as §1

[15] = test system: PPARg homodimer (NR concentration 180 nM)
In short: as §1

[16] = test system: PXR:RXRa (NR concentration 270 nM, RXRa partner concentration 90 nM)
In short: as §1

[17] = test system: PXR homodimer (NR concentration 270 nM)
In short: as §1

[18] = test system: RARa:RXR (NR concentration 270 nM, RXRa partner concentration 90 nM)
In short: as §1

[19] = test system: RARa homodimer (NR concentration 270 nM)
In short: as §1

[20] = test system: RARb:RXRa (NR concentration 270 nM, RXRa partner concentration 90 nM)
In short: as §1

Sequence	PBM binding z-score [1]	PBM binding z-score [2]	PBM binding z-score [3]	PBM binding z-score [4]	PBM binding z-score [5]	PBM binding z-score [6]	PBM binding z-score [7]	PBM binding z-score [8]	PBM binding z-score [9]	PBM binding z-score [10]	PBM binding z-score [11]	PBM binding z-score [12]	PBM binding z-score [13]	PBM binding z-score [14]	PBM binding z-score [15]	PBM binding z-score [16]	PBM binding z-score [17]	PBM binding z-score [18]	PBM binding z-score [19]	PBM binding z-score [20]
CCTATTAGTTGACCATAATGGCAACCGAAGCTCG	0.282	0.486	0.78	0.483	1.03	0.289	0.468	-0.0519	-0.187	0.0677	0.772	0.551	0.742	1.21	2	0.599	1.05	0.673	2.52	0.621
CAAACTAGGTCTCAGAGGTCAAAGTCCGTGCGTA	4.78	5.2	5.13	4.97	1.8	5.18	4.67	5.17	2.69	4.41	5.55	5.54	0.45	0.559	2.98	5.51	2.93	5.67	1.38	3.88
AATACAGGGTCATCGTAGGCCCGAGTACGCACAG	6.78	5.81	2.32	3.99	0.935	5.82	6.57	6.13	2.54	5.01	2.64	3.72	0.916	-0.158	1.25	3.92	0.581	4.7	0.922	4.23
GTTAGTTGGTCAGTAAAAGGTCACACACCGGTCG	3.73	4.28	5.17	3.94	1.41	4.6	3.42	4.81	2.66	4.18	2.02	3.66	1.57	0.79	5.74	5.26	1.74	6.27	3.99	4.39
CGAACTAGGTCAGAACACGACAGTGAAGGATGAT	1.16	0.462	-0.145	0.53	-0.0845	3.26	5.4	4.53	1.68	3.56	7.06	7.2	1.44	1.71	1.06	0.221	0.0475	0.721	0.743	2.84
CGTCCAAGGTCAAATGTCAGTGAAGAGATGACGG	7.54	5.76	1.47	4.6	2.22	6.09	6.34	6.37	3.35	5.7	3.67	4.11	0.495	-0.392	2.49	4.82	1	5.67	0.72	5.38
AGTCAAAGTTCAGGATGAGGTAACGTAAAGCACG	4.14	3.93	1.07	2.02	0.238	3.58	4.66	4.92	2.26	3.84	0.224	2.35	0.915	0.721	2.23	3.14	1.49	3.09	0.768	4.37
